# Inconclusive results are not listed. A call without a number means that no potency is given here. The source made the active and inactive calls. The call rests on the fitted dose curve; in most records, active means well fitted inhibition curve with a large enough effect; inconclusive means small, poorly fitted or top-dose-only effect; inactive means no such curve, though single readings can be large or run the other way.
# Experiment: qHTS Screen of the MIPE 4.0 Collection Against Ewings Sarcoma (TC32) (AID 1259256); further: nearly all actives have a fitted effect of over 45% in size
# Settings: TC32 Ewing sarcoma viability, CellTiter-Glo, 48 h; series mostly up to 45.8 µM
# Method in brief: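 After a 4 h attachment period in RPMI/5% FBS, cells were pin-dosed with test compounds; DMSO served as negative and 9.2 uM bortezomib (final) as positive control. Luminescent CellTiter-Glo signal at 48 h defined viability.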
# Potency means the concentration at half of the fitted maximal effect.
row,SMILES,Potency
1,CCC(c1ccc(O)cc1)C(CC)c1ccc(O)cc1 (stereo unspecified),1.48 µM (active)
2,Cc1cc(OCCCS(C)(=O)=O)cc(C)c1-c1cccc(COc2ccc3c(c2)OC[C@H]3CC(=O)O)c1,inactive
3,CCC(=O)NCC[C@@H]1CCc2ccc3c(c21)CCO3,inactive
4,CN1CCN(c2cccc(Nc3nc4c(-c5ccc(S(C)(=O)=O)cc5)cccn4n3)c2)CC1,2.35 µM (active)
5,CN1CC(=O)NC1=NC(=O)Nc1cccc(Cl)c1,inactive
6,CNC1CCC(N(Cc2cccc(-c3ccncc3)c2)C(=O)c2sc3ccccc3c2Cl)CC1 (stereo unspecified),20.9 µM (active)
7,CCN1CCN(c2ccc(Nc3cc(N(C)C(=O)Nc4c(Cl)c(OC)cc(OC)c4Cl)ncn3)cc2)CC1,inactive
8,COc1ccc2ccc(=O)oc2c1CC=C(C)C,inactive
9,CCCCCOC(=O)Nc1nc(=O)n([C@@H]2O[C@H](C)[C@@H](O)C2O)cc1F (stereo partly specified),20.9 µM (active)
10,Nc1nc(Cl)nc2c1ncn2[C@@H]1O[C@H](CO)[C@@H](O)[C@H]1F,inactive
11,C[C@@]1(C(=O)Nc2ccc(F)nc2)CCCN1c1nc(Nc2cc(C3CC3)[nH]n2)c2cccn2n1,0.418 µM (active)
12,CC1=C(C(=O)Nc2cc3cn[nH]c3cc2F)C(c2ccc(C(F)(F)F)cc2)CC(=O)N1 (stereo unspecified),inactive
13,O=C(O)c1nc(=O)[nH]c(=O)[nH]1,inactive
14,CN(C)CCCNC(=O)c1ccc(-c2cc(O)c3ncccc3c2)cc1,14.8 µM (active)
15,Cc1ccc(C(=O)N(CCCN)[C@@H](c2oc3cc(Cl)ccc3c(=O)c2Cc2ccccc2)C(C)C)cc1,inactive
16,CN1C(=O)C(Cc2c[nH]c3ccccc23)NC1=S (stereo unspecified),inactive
